Source: PubChem BioAssay (NCATS)
Results filed as inconclusive are left out. Entries that show only a call come without a potency. Values without a mark were called inactive. Activity calls are given as the source filed them. Calls follow the shape of the dose curve; as a rule, active = well fitted curve in the direction sought with a large enough effect; inconclusive = small, poorly fitted or top-dose-only effect, or another doubt; inactive = no such curve, though single readings can be large; an effect the other way counts as inactive or inconclusive.

Tests used:
[1] = biological target: Calcium and integrin-binding protein 1 (Homo sapiens) (UniProt Q99828); assay: Primary qHTS for Identification of Calcium Integrin Binding Protein 1 (CIB1) Competitor (AID 1508620);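 also: GST tagged CIB1 binding a fluorescein labelled alphaIIb integrin peptide tracer; top concentration of the series differs between compounds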
Procedure, shortened: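 Fluorescence polarization competition: CIB1-GST (1 uM final) preincubated with compound 15 min at room temperature, then FITC-labeled alphaIIb peptide (100 nM final) added for another 15 min. Polarization read at Ex 480/Em 540.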

[2] = Primary qHTS for inhibitors of nuclear receptor binding SET domain protein 2 (NSD2) in an isogenic RCH-ACV NSD2 p.E1099K mutant (9B) (AID 1645876); also: nearly all actives have a fitted effect of over 70% in size; also: potency is read from the fitted curve at half-maximal effect
[3] = Primary qHTS for inhibitors of nuclear receptor binding SET domain protein 2 (NSD2) in an RCH-ACV wild type WT cells (2C) (AID 1645877); also: nearly all actives have a fitted effect of over 70% in size; also: potency is read from the fitted curve at half-maximal effect

Sequence of Calcium and integrin-binding protein 1 (Homo sapiens) (Q99828 whole entry, looked up): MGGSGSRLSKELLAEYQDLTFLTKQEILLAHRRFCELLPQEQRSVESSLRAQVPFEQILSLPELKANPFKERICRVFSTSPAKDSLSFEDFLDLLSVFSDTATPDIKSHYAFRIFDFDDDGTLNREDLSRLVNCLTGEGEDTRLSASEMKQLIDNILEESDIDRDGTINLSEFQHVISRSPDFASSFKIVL

SMILES | Potency [1] | Potency [2] | Potency [3] | activity change, negative = viability loss [2] | activity change, negative = cell killing [3]
CC(=O)OC1C(c2ccccc2)CCC(c2ccccc2)C1OC(C)=O (stereo not given) | inactive | inactive | inactive |  | 
CC(=O)OC1CC2C3(C)CCC(OC(=O)CC(=O)O)C(C)(C)C3CCC2(C)C2(C)CCC(C3(C)CCC(=O)O3)C12 (stereo not given) | inactive | inactive | inactive |  | 
COC(=O)C1=CO[C@@H](O[C@@H]2O[C@H](CO)[C@@H](O)[C@H](O)[C@H]2O)[C@@H]2C(CO)=CC[C@]12O | inactive | inactive | inactive |  | 
C=C(C)C1CC[C@]2(C(=O)O)CC[C@]3(C(=O)O)[C@H](CCC4[C@@]5(C)CC[C@H](O)C(C)(C)C5CC[C@]43C)C12 (stereo not given in full) | inactive | inactive | inactive |  | 
COc1cc(O)cc(/C=C/c2ccc(O[C@@H]3O[C@H](CO)[C@@H](O)[C@H](O)[C@H]3O)cc2)c1 | inactive | 8.93 µM (active) | 7.96 µM (active) |  | 
CC(C)C(C(=O)N(C)C(C)C(N)=O)N(C)C(=O)C1CCCN1C(=O)/C=C/C=C/C(O)C(C)O (stereo not given) | inactive | inactive | inactive |  | 
C/C=C/c1ccc(O[C@@H]2O[C@H](CO)[C@@H](O)[C@H](O)[C@H]2O)c(OC)c1 | inactive | inactive | inactive |  | 
COC(=O)C(C)C1CCC2(C)C(=O)C=CC(C)(O)C2C1O (stereo not given) | inactive | inactive | inactive |  | 
C=C(CO[C@@H]1O[C@H](CO[C@@H]2OC[C@](O)(CO)[C@H]2O)[C@@H](O)[C@H](O)[C@H]1O)C1Cc2cc(C(C)=O)ccc2O1 (stereo not given in full) | inactive | inactive | inactive |  | 
CC(O)/C=C/C1(O)C2(C)COC1(C)CC(O)C2 (stereo not given) | inactive | inactive | inactive |  | 
CC1C(=O)OCC2=CCN3CCC(OC(=O)C(C)(O)C1(C)O)C23 (stereo not given) | inactive | inactive | inactive |  | 
COc1cc(O)c2c(c1)C1=C[C@H](O)[C@@H](O)C[C@]1(C)OC2=O | inactive | inactive | inactive |  | 
CC(O)CCC1C(CO[C@@H]2O[C@H](CO)[C@@H](O)[C@H](O)[C@H]2O)CC(O)CC1(C)C (stereo not given in full) | inactive | inactive | inactive |  | 
C=C(C)C(=O)OC1C(OC(C)=O)/C(C=O)=C\CC/C(CO)=C/C2OC(=O)C(=C)C21 (stereo not given) | inactive | 3.17 µM (active) | 1.42 µM (active) |  | 
C[C@@H]1O[C@@H](O[C@@H]2[C@@H](O)[C@H](O[C@H]3CC[C@@]4(C)C(CC[C@]5(C)C4CC=C4[C@@H]6CC(C)(C)CC[C@]6(C(=O)O[C@@H]6O[C@H](CO)[C@@H](O)[C@H](O)[C@H]6O)CC[C@]45C)C3(C)C)O[C@H](C(=O)O)[C@H]2O)[C@H](O)[C@H](O)[C@H]1O (stereo not given in full) | inactive |  |  | -9.85% [at 9.23 µM] | -14.9% [at 9.23 µM]
CC(=O)O[C@H]1[C@@H](O)[C@H](O[C@H]2[C@@H]3C=CO[C@@H](O[C@H]4O[C@@H](CO)[C@H](O)[C@@H](O)[C@@H]4O)[C@@H]3[C@@]3(CO)O[C@@H]23)O[C@@H](C)[C@@H]1OC(=O)/C=C/c1ccccc1 | inactive | inactive | inactive |  | 
OC[C@H]1O[C@@H](OCCc2ccccc2)[C@H](O[C@@H]2OC[C@](O)(CO)[C@H]2O)[C@@H](O)[C@@H]1O | inactive | inactive | inactive |  | 
COc1c2c(c(C)c3c1C(=O)OC3)O[C@@]1(C)CCC3(C(C)(C)O)OC(=O)CC[C@]3(C)[C@H]1C2 (stereo not given in full) | inactive | inactive | inactive |  | 
CC(C)C(NC(=O)c1ccc2ccccc2n1)C(=O)NC(CC(=O)O)C(=O)COc1c(F)cccc1F (stereo not given) | inactive | inactive | inactive |  | 
C[C@@H]1O[C@@H](OC[C@H]2O[C@@H](Oc3cc(O)cc4c3C(=O)C(O)(Cc3ccc(O)cc3)O4)[C@H](O)[C@@H](O)[C@@H]2O)[C@H](O)[C@H](O)[C@H]1O (stereo not given in full) | inactive | inactive | inactive |  | 
CC(=O)c1ccc2c(c1)C(O)C(C(C)(C)O)O2 (stereo not given) | inactive | inactive | inactive |  | 
COc1ccc([C@@H]2OC[C@H]3[C@@H]2CO[C@@H]3c2ccc(OC3OC(CO)C(O)C(O)C3O)c(OC)c2)cc1OC (stereo not given in full) | inactive | inactive | inactive |  | 
COc1c2c(c(C)c3c1C(=O)OC3)OC1(C)CC(O)C(C(C)(C)O)C(C)(CCC(=O)O)C1C2 (stereo not given) | inactive | inactive | inactive |  | 
O=C1OCC(c2ccccc2)=C1Cc1ccccc1 | inactive | inactive | inactive |  | 
CC1(C)C2CC=C(COC3OC(COC4OCC(O)(CO)C4O)C(O)C(O)C3O)C1C2 (stereo not given) | inactive | inactive | inactive |  | 
C=C(CO)C12OC1C1(C)C(=CC2=O)C(O)C(O)CC1C (stereo not given) | inactive | inactive | inactive |  | 
C/C=C/C=C/C(O)=C1\C(O)=C(C)C(=O)[C@@]2(C)OC(=O)[C@@](C)(NC(=O)/C=C/C(=O)O)[C@@H]12 | inactive | inactive | inactive |  | 
COc1ccc(C2(O)c3ccccc3NC(=O)C2O)cc1 (stereo not given) | inactive | inactive | inactive |  | 
C=C1CCC[C@]2(C)CC[C@@H](C(=C)C(=O)O)[C@H](O)[C@@H]12 | inactive | inactive | inactive |  | 
C/C1=C\CC[C@H](C)CCO[C@@H]2O[C@H](CO[C@@H]3OC[C@](O)(COC1=O)[C@H]3O)[C@@H](O)[C@H](O)[C@H]2O | inactive | inactive | inactive |  | 
